Measured values published in PubChem BioAssay AID1159580 (chemical genetic matrix, 2015).
The campaign covered roughly 5,500 compounds. About 2,000 (36%) were called active. Inconclusive results (about 18%) are left out. Cut-off read from the data, not from the text of the source: active = normalized growth mostly below about 0.91 (no sharp cut-off); inconclusive = no clear call, values can overlap the other calls; inactive = mostly above about 0.92. The list shows a part of the results.

Test: chemical genetic growth profiling, strain panel (AID 1159580);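 note: tested at 20 µM; growth read once vehicle control cultures reached saturation at 30 °C; 1 = growth at the plate median or of vehicle wells; lower values mean less growth of the strain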
Conditions: growth OD

Measured: normalized growth

CCC(Cc1c(I)cc(I)c(N)c1I)C(=O)O (stereo unspecified)
inactive: S. cerevisiae deletion strains, locus YKL009W, strain mrt4, stronger effect = lower value 0.974 | S. cerevisiae deletion strains, locus YKL068W, stronger effect = lower value 0.986 | S. cerevisiae deletion strains, locus YKL085W, strain MDH1 (second series), stronger effect = lower value 0.982 | S. cerevisiae deletion strains, locus YKL085W, strain MDH1, stronger effect = lower value 0.982 | S. cerevisiae deletion strains, locus YKL160W, strain elf1, stronger effect = lower value 0.961 | S. cerevisiae deletion strains, locus YKL190W, strain CNB1, stronger effect = lower value 1 | S. cerevisiae deletion strains, locus YKR001C, strain vps1, stronger effect = lower value 0.996 | S. cerevisiae deletion strains, locus YKR026C, strain gcn3, stronger effect = lower value 0.946 | S. cerevisiae deletion strains, locus YKR091W, strain srl3, stronger effect = lower value 0.941 | S. cerevisiae deletion strains, locus YLL001W, strain dnm1, stronger effect = lower value 0.977 | S. cerevisiae deletion strains, locus YLL026W, stronger effect = lower value 0.96 | S. cerevisiae deletion strains, locus YLL041C, strain sdh2, stronger effect = lower value 0.954 | S. cerevisiae deletion strains, locus YLR027C, strain aat2, stronger effect = lower value 0.964 | S. cerevisiae deletion strains, locus YLR039C, strain RIC1, stronger effect = lower value 0.933 | S. cerevisiae deletion strains, locus YLR058C, strain SHM2, stronger effect = lower value 1 | S. cerevisiae deletion strains, locus YLR102C, strain apc9, stronger effect = lower value 0.999 | S. cerevisiae deletion strains, locus YLR262C, strain YPT6, stronger effect = lower value 0.936 | S. cerevisiae deletion strains, locus YLR268W, strain sec22, stronger effect = lower value 1 | S. cerevisiae deletion strains, locus YLR330W, strain CHS5, stronger effect = lower value 0.999 | S. cerevisiae deletion strains, locus YLR342W, strain FKS1 (second series), stronger effect = lower value 1 | S. cerevisiae deletion strains, locus YLR342W, strain FKS1, stronger effect = lower value 0.944 | S. cerevisiae deletion strains, locus YLR357W, strain rsc2, stronger effect = lower value 1.02 | S. cerevisiae deletion strains, locus YLR370C, strain arc18, stronger effect = lower value 0.95 | S. cerevisiae deletion strains, locus YLR371W, strain rom2, stronger effect = lower value 1 | S. cerevisiae deletion strains, locus YLR384C, strain iki3, stronger effect = lower value 0.954 | S. cerevisiae deletion strains, locus YLR418C, strain cdc73, stronger effect = lower value 1.02 | S. cerevisiae deletion strains, locus YML016C, strain PPZ1, stronger effect = lower value 0.995 | S. cerevisiae deletion strains, locus YML032C, strain rad52, stronger effect = lower value 1.02 | S. cerevisiae deletion strains, locus YML120C, strain ndi1, stronger effect = lower value 0.95 | S. cerevisiae deletion strains, locus YML124C, strain tub3, stronger effect = lower value 0.992 | S. cerevisiae deletion strains, locus YMR058W, strain fet3, stronger effect = lower value 0.944 | S. cerevisiae deletion strains, locus YMR078C, strain ctf18, stronger effect = lower value 1 | S. cerevisiae deletion strains, locus YMR125W, strain sto1, stronger effect = lower value 0.948 | S. cerevisiae deletion strains, locus YMR129W, stronger effect = lower value 0.932 | S. cerevisiae deletion strains, locus YMR205C, strain PFK2, stronger effect = lower value 0.906 | S. cerevisiae deletion strains, locus YMR223W, strain ubp8, stronger effect = lower value 1.01 | S. cerevisiae deletion strains, locus YMR231W, strain pep5, stronger effect = lower value 0.97 | S. cerevisiae deletion strains, locus YMR263W, strain SAP30, stronger effect = lower value 0.989 | S. cerevisiae deletion strains, locus YMR307W, strain GAS1, stronger effect = lower value 0.963 | S. cerevisiae deletion strains, locus YNL067W, strain RPL9B, stronger effect = lower value 1.01 | S. cerevisiae deletion strains, locus YNL128W, strain TEP1, stronger effect = lower value 1.01 | S. cerevisiae deletion strains, locus YNL153C, strain GIM3, stronger effect = lower value 1.01 | S. cerevisiae deletion strains, locus YNL209W, strain ssb2, stronger effect = lower value 0.966 | S. cerevisiae deletion strains, locus YNL233W, strain BNI4, stronger effect = lower value 1.01 | S. cerevisiae deletion strains, locus YNL248C, strain rpa49, stronger effect = lower value 0.887 | S. cerevisiae deletion strains, locus YNL250W, strain rad50, stronger effect = lower value 0.994 | S. cerevisiae deletion strains, locus YNL271C, strain bni1, stronger effect = lower value 0.979 | S. cerevisiae deletion strains, locus YNL298W, strain CLA4, stronger effect = lower value 0.981 | S. cerevisiae deletion strains, locus YNL307C, strain MCK1, stronger effect = lower value 0.997 | S. cerevisiae deletion strains, locus YNL322C, strain KRE1 (second series), stronger effect = lower value 0.932 | S. cerevisiae deletion strains, locus YNL322C, strain KRE1, stronger effect = lower value 1 | S. cerevisiae deletion strains, locus YNR049C, strain mso1, stronger effect = lower value 0.925 | S. cerevisiae deletion strains, locus YNR052C, strain pop2, stronger effect = lower value 0.998 | S. cerevisiae deletion strains, locus YOL006C, strain TOP1, stronger effect = lower value 1.01 | S. cerevisiae deletion strains, locus YOL012C, strain htz1 1.15 | S. cerevisiae deletion strains, locus YOL147C, strain pex11, stronger effect = lower value 0.999 | S. cerevisiae deletion strains, locus YOR001W, strain rrp6, stronger effect = lower value 1 | S. cerevisiae deletion strains, locus YOR061W, strain CKA2, stronger effect = lower value 0.997 | S. cerevisiae deletion strains, locus YOR069W, strain VPS5, stronger effect = lower value 0.999 | S. cerevisiae deletion strains, locus YOR080W, strain dia2, stronger effect = lower value 0.95 | S. cerevisiae deletion strains, locus YOR083W, strain WHI5, stronger effect = lower value 0.949 | S. cerevisiae deletion strains, locus YOR106W, strain vam3, stronger effect = lower value 0.943 | S. cerevisiae deletion strains, locus YOR136W, strain idh2, stronger effect = lower value 1.02 | S. cerevisiae deletion strains, locus YOR144C, strain elg1, stronger effect = lower value 0.985 | S. cerevisiae deletion strains, locus YOR184W, strain ser1, stronger effect = lower value 1.01 | S. cerevisiae deletion strains, locus YOR265W, strain rbl2, stronger effect = lower value 0.951 | S. cerevisiae deletion strains, locus YOR270C, strain vph1, stronger effect = lower value 0.784 | S. cerevisiae deletion strains, locus YOR290C, strain snf2, stronger effect = lower value 0.92 | S. cerevisiae deletion strains, locus YOR316C, strain cot1, stronger effect = lower value 0.999 | S. cerevisiae deletion strains, locus YPL051W, strain arl3, stronger effect = lower value 0.925 | S. cerevisiae deletion strains, locus YPL055C, strain LGE1, stronger effect = lower value 1.04 | S. cerevisiae deletion strains, locus YPL078C, strain atp4, stronger effect = lower value 0.974 | S. cerevisiae deletion strains, locus YPL106C, strain sse1, stronger effect = lower value 0.951 | S. cerevisiae deletion strains, locus YPL240C, strain hsp82, stronger effect = lower value 0.939 | S. cerevisiae deletion strains, locus YPL241C, strain CIN2, stronger effect = lower value 0.975 | S. cerevisiae deletion strains, locus YPR119W, strain clb2, stronger effect = lower value 0.988 | S. cerevisiae deletion strains, locus YPR141C, strain kar3, stronger effect = lower value 0.988 | S. cerevisiae deletion strains, locus YPR163C, strain tif3, stronger effect = lower value 1.01 | S. cerevisiae deletion strains, locus YPR167C, strain met16, stronger effect = lower value 1 | S. cerevisiae deletion strains, strain wtn01, stronger effect = lower value 1 | S. cerevisiae strains, strain wild type, stronger effect = lower value 0.999
active: S. cerevisiae deletion strains, locus YLR113W, strain HOG1, stronger effect = lower value 0.127 | S. cerevisiae deletion strains, locus YLR221C, strain rsa3, stronger effect = lower value 0.876 | S. cerevisiae deletion strains, locus YLR258W, strain gsy2, stronger effect = lower value 0.909 | S. cerevisiae deletion strains, locus YLR262C, strain YPT6 (second series), stronger effect = lower value 0.698 | S. cerevisiae deletion strains, locus YLR320W, strain mms22, stronger effect = lower value 0.873 | S. cerevisiae deletion strains, locus YNL071W, strain lat1, stronger effect = lower value 0.689 | S. cerevisiae deletion strains, locus YNL183C, strain NPR1, stronger effect = lower value 0.0218 | S. cerevisiae deletion strains, locus YOR070C, strain gyp1, stronger effect = lower value 0.917 | S. cerevisiae deletion strains, locus YOR231W, strain MKK1, stronger effect = lower value 0.113 | S. cerevisiae deletion strains, locus YPL256C, strain CLN2, stronger effect = lower value 0.126
